One test has as its system HCI01 (cells of a triple-negative basal-like breast cancer xenograft). Put plainly: cell viability of combination (% of vehicle); higher = less cytotoxic. The following applies: 1 µM; 72 h; partner dose: 10 nM. As for the experimental part:
(§1)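 PDX cells were treated for 72 h with each drug at 1 µM plus afatinib (10 nM; 1 µM for WHIM30). Luciferase viability is expressed as percent of vehicle.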

The test system of another test is WHIM2 (cells of a triple-negative basal-like breast cancer xenograft). Described as above. Conditions: 1 µM; 72 h; partner dose: 10 nM. As for the experimental part: as §1

As for `CC(C)N=c1cc2n(-c3ccc(Cl)cc3)c3ccccc3nc-2cc1Nc1ccc(Cl)cc1` [Clofazimine] + CN(C)C/C=C/C(=O)Nc1cc2c(Nc3ccc(F)c(Cl)c3)ncnc2cc1O[C@H]1CCOC1 [Afatinib], the “cell viability of combination” value was 45.8 with HCI01 and 38.9 in the test on WHIM2.

Take `COC(=O)C1=C(C)NC(C)=C(C(=O)OCCN(C)Cc2ccccc2)C1c1cccc([N+](=O)[O-])c1.Cl` (centres undefined) [Nicardipine HCl] + CN(C)C/C=C/C(=O)Nc1cc2c(Nc3ccc(F)c(Cl)c3)ncnc2cc1O[C@H]1CCOC1 [Afatinib]: the “cell viability of combination” value stood at 58.7 in the test with HCI01 and 48 with WHIM2.

With `CS(=O)(=O)O.Cc1c(O)cccc1C(=O)NC(CSc1ccccc1)C(O)CN1CC2CCCCC2CC1C(=O)NC(C)(C)C` (centres undefined) [Nelfinavir Mesylate] + CN(C)C/C=C/C(=O)Nc1cc2c(Nc3ccc(F)c(Cl)c3)ncnc2cc1O[C@H]1CCOC1 [Afatinib], the “cell viability of combination” value in the test on HCI01 worked out at 44.5; in the test on WHIM2 it was 53.6.

Take `C=C1C(=CC=C2CCCC3(C)C2CCC3C(C)CCCC(C)C)CC(O)CC1O` (centres undefined) [Alfacalcidol] + CN(C)C/C=C/C(=O)Nc1cc2c(Nc3ccc(F)c(Cl)c3)ncnc2cc1O[C@H]1CCOC1 [Afatinib]: the “cell viability of combination” value in the test with HCI01 amounted to 42.1; with WHIM2, 34.4.

Turning to `CC(=O)c1cc2c(o1)C(=O)c1ccccc1C2=O` [Napabucasin] + CN(C)C/C=C/C(=O)Nc1cc2c(Nc3ccc(F)c(Cl)c3)ncnc2cc1O[C@H]1CCOC1 [Afatinib], the “cell viability of combination” value with HCI01 came out at 16.2; with WHIM2, 29.7.

For the compound `Clc1ccc(CSC(Cn2ccnc2)c2ccc(Cl)cc2Cl)cc1.O=[N+]([O-])O` (centres undefined) [Sulconazole Nitrate] + CN(C)C/C=C/C(=O)Nc1cc2c(Nc3ccc(F)c(Cl)c3)ncnc2cc1O[C@H]1CCOC1 [Afatinib], the “cell viability of combination” value with HCI01 is 62.8; in the test on WHIM2, 49.5.

As for `COc1cc(Nc2ncc(F)c(Nc3ccc4c(n3)N(COP(=O)(O)O)C(=O)C(C)(C)O4)n2)cc(OC)c1OC` [Fostamatinib (R788)] + CN(C)C/C=C/C(=O)Nc1cc2c(Nc3ccc(F)c(Cl)c3)ncnc2cc1O[C@H]1CCOC1 [Afatinib], the results for the “cell viability of combination” value in the test on HCI01 and in the test with WHIM2 were 64.2 and 41.3, respectively.

As for `COC(=O)c1ccc2c(c1)NC(=O)C2=C(Nc1ccc(N(C)C(=O)CN2CCN(C)CC2)cc1)c1ccccc1` [Nintedanib (BIBF 1120)] + CN(C)C/C=C/C(=O)Nc1cc2c(Nc3ccc(F)c(Cl)c3)ncnc2cc1O[C@H]1CCOC1 [Afatinib], the “cell viability of combination” value with HCI01 was 45; in the test on WHIM2, 22.5.

Consider `Nc1ccc2cc3ccc([NH3+])cc3nc2c1.Nc1ccc2cc3ccc([NH3+])cc3nc2c1.O=S(=O)([O-])[O-]` [Proflavine Hemisulfate] + CN(C)C/C=C/C(=O)Nc1cc2c(Nc3ccc(F)c(Cl)c3)ncnc2cc1O[C@H]1CCOC1 [Afatinib], for which the “cell viability of combination” value was determined as 59.6 in the test on HCI01 and 29.5 with WHIM2.

On to `CN(C)CCOc1ccc(C(=C(CCCl)c2ccccc2)c2ccccc2)cc1.O=C(O)CC(O)(CC(=O)O)C(=O)O` [Toremifene Citrate] + CN(C)C/C=C/C(=O)Nc1cc2c(Nc3ccc(F)c(Cl)c3)ncnc2cc1O[C@H]1CCOC1 [Afatinib], for which the “cell viability of combination” value in the test on HCI01 stood at 70.8; with WHIM2, 55.7.

For the compound `COC(=O)NC(C(=O)N1CCCC1c1ncc(-c2ccc(-c3ccc(-c4cnc(C5CCCN5C(=O)C(NC(=O)OC)C(C)C)[nH]4)cc3)cc2)[nH]1)C(C)C` (centres undefined) + CN(C)C/C=C/C(=O)Nc1cc2c(Nc3ccc(F)c(Cl)c3)ncnc2cc1O[C@H]1CCOC1 [Afatinib], the “cell viability of combination” value in the test with HCI01 was determined as 48.3; in the test on WHIM2, 46.3.

Consider `CC[C@@H]1/C=C(\C)C[C@H](C)C[C@H](OC)[C@H]2O[C@@](O)(C(=O)C(=O)N3CCCC[C@H]3C(=O)O[C@H](/C(C)=C/[C@@H]3CC[C@H](Cl)[C@H](OC)C3)[C@H](C)[C@@H](O)CC1=O)[C@H](C)C[C@@H]2OC` [Pimecrolimus] + CN(C)C/C=C/C(=O)Nc1cc2c(Nc3ccc(F)c(Cl)c3)ncnc2cc1O[C@H]1CCOC1 [Afatinib], for which the entries for the “cell viability of combination” value with HCI01 and in the test on WHIM2 were 51.2 and 42.6, respectively.

`CC(C)C[C@H](NC(=O)[C@H](Cc1ccccc1)NC(=O)c1cnccn1)B(O)O` [Bortezomib] + CN(C)C/C=C/C(=O)Nc1cc2c(Nc3ccc(F)c(Cl)c3)ncnc2cc1O[C@H]1CCOC1 [Afatinib]: the “cell viability of combination” value in the test with HCI01 turned out to be 22.5; in the test on WHIM2 it was 14.4.

As to `COc1ccc2cc1Oc1ccc(cc1)CC1c3c(cc4c(c3Oc3cc5c(cc3OC)CCN(C)C5C2)OCO4)CCN1C` (centres undefined) [Cepharanthine] + CN(C)C/C=C/C(=O)Nc1cc2c(Nc3ccc(F)c(Cl)c3)ncnc2cc1O[C@H]1CCOC1 [Afatinib], the “cell viability of combination” value in the test on HCI01 stood at 48.5; with WHIM2, 38.1.

With `CC1(C)CCC(c2ccc(Cl)cc2)=C(CN2CCN(c3ccc(C(=O)NS(=O)(=O)c4ccc(NC(CCN5CCOCC5)CSc5ccccc5)c(S(=O)(=O)C(F)(F)F)c4)cc3)CC2)C1` (centres undefined) [ABT-263 (Navitoclax)] + CN(C)C/C=C/C(=O)Nc1cc2c(Nc3ccc(F)c(Cl)c3)ncnc2cc1O[C@H]1CCOC1 [Afatinib], the “cell viability of combination” value came to 33 in the test on HCI01 and 29.5 with WHIM2.

With `CC(NCCCc1cccc(C(F)(F)F)c1)c1cccc2ccccc12.Cl` (centres undefined) [Cinacalcet HCl] + CN(C)C/C=C/C(=O)Nc1cc2c(Nc3ccc(F)c(Cl)c3)ncnc2cc1O[C@H]1CCOC1 [Afatinib], the entries for the “cell viability of combination” value in the test with HCI01 and in the test with WHIM2 were 58.1 and 43.1, respectively.

Take `CNC(=O)c1cc(Oc2ccc(NC(=O)Nc3ccc(Cl)c(C(F)(F)F)c3)c(F)c2)ccn1` [Regorafenib] + CN(C)C/C=C/C(=O)Nc1cc2c(Nc3ccc(F)c(Cl)c3)ncnc2cc1O[C@H]1CCOC1 [Afatinib]: the results for the “cell viability of combination” value with HCI01 and with WHIM2 were 46.8 and 44.2, respectively.

For `CCCCCCCCCCCCCCCCOP(=O)([O-])OCC[N+](C)(C)C` [Miltefosine] + CN(C)C/C=C/C(=O)Nc1cc2c(Nc3ccc(F)c(Cl)c3)ncnc2cc1O[C@H]1CCOC1 [Afatinib], the “cell viability of combination” value in the test on HCI01 is 56.7; in the test with WHIM2, 49.3.

As for `Clc1ccc(COC(Cn2ccnc2)c2ccc(Cl)cc2Cl)cc1.O=[N+]([O-])O` (centres undefined) [Econazole nitrate] + CN(C)C/C=C/C(=O)Nc1cc2c(Nc3ccc(F)c(Cl)c3)ncnc2cc1O[C@H]1CCOC1 [Afatinib], the “cell viability of combination” value in the test on HCI01 and in the test on WHIM2 was 55.8 each time.

`COc1cccc2c1C(=O)c1c(O)c3c(c(O)c1C2=O)CC(O)(C(=O)CO)CC3OC1CC(N)C(O)C(C)O1.Cl` (centres undefined) [Epirubicin HCl] + CN(C)C/C=C/C(=O)Nc1cc2c(Nc3ccc(F)c(Cl)c3)ncnc2cc1O[C@H]1CCOC1 [Afatinib]: the “cell viability of combination” value in the test on HCI01 was 58; in the test with WHIM2 it was 10.2.

For `CC(C)c1nc(N(C)S(C)(=O)=O)nc(-c2ccc(F)cc2)c1C=CC(O)CC(O)CC(=O)[O-].CC(C)c1nc(N(C)S(C)(=O)=O)nc(-c2ccc(F)cc2)c1C=CC(O)CC(O)CC(=O)[O-].[Ca+2]` (centres undefined) [Rosuvastatin Calcium] + CN(C)C/C=C/C(=O)Nc1cc2c(Nc3ccc(F)c(Cl)c3)ncnc2cc1O[C@H]1CCOC1 [Afatinib], the “cell viability of combination” value with HCI01 was found to be 51.4; in the test with WHIM2, 44.2.

In the case of `COc1ccc2c(O[C@H]3CC4C(=O)N(C)CCCC/C=C\[C@H]5C[C@@]5(C(=O)NS(=O)(=O)C5CC5)NC(=O)[C@@H]4C3)cc(-c3nc(C(C)C)cs3)nc2c1C` (some centres undefined) [Simeprevir] + CN(C)C/C=C/C(=O)Nc1cc2c(Nc3ccc(F)c(Cl)c3)ncnc2cc1O[C@H]1CCOC1 [Afatinib], the “cell viability of combination” value in the test with HCI01 amounted to 53.9; in the test with WHIM2 it was 46.8.

`CCN(CC)CCCC(C)Nc1ccnc2cc(Cl)ccc12.O=P(O)(O)O.O=P(O)(O)O` (centres undefined) [Chloroquine diphosphate] + CN(C)C/C=C/C(=O)Nc1cc2c(Nc3ccc(F)c(Cl)c3)ncnc2cc1O[C@H]1CCOC1 [Afatinib]: the results for the “cell viability of combination” value in the test with HCI01 and in the test with WHIM2 were 44.6 and 34.5, respectively.

Regarding `CC(C)CC(NC(=O)CNC(=O)c1cc(Cl)ccc1Cl)B(O)O` (centres undefined) + CN(C)C/C=C/C(=O)Nc1cc2c(Nc3ccc(F)c(Cl)c3)ncnc2cc1O[C@H]1CCOC1 [Afatinib], the “cell viability of combination” value is 37 in the test with HCI01 and 94.3 in the test with WHIM2.

For the compound `Nc1ncn(C2OC(CO)C(O)C2O)c(=O)n1` (centres undefined) [5-Azacytidine] + CN(C)C/C=C/C(=O)Nc1cc2c(Nc3ccc(F)c(Cl)c3)ncnc2cc1O[C@H]1CCOC1 [Afatinib], the “cell viability of combination” value amounted to 53.5 in the test on HCI01 and 48.9 with WHIM2.

With `CCCSc1nc(NC2CC2c2ccc(F)c(F)c2)c2nnn(C3CC(OCCO)C(O)C3O)c2n1` (centres undefined) [Ticagrelor] + CN(C)C/C=C/C(=O)Nc1cc2c(Nc3ccc(F)c(Cl)c3)ncnc2cc1O[C@H]1CCOC1 [Afatinib], the “cell viability of combination” value in the test with HCI01 amounted to 57.8; in the test on WHIM2, 43.

Consider `Cc1cn(-c2cc(NC(=O)c3ccc(C)c(Nc4nccc(-c5cccnc5)n4)c3)cc(C(F)(F)F)c2)cn1` [Nilotinib(AMN-107)] + CN(C)C/C=C/C(=O)Nc1cc2c(Nc3ccc(F)c(Cl)c3)ncnc2cc1O[C@H]1CCOC1 [Afatinib], for which the “cell viability of combination” value in the test on HCI01 amounted to 45.9; in the test with WHIM2, 63.2.
